Test systems include BT-549 breast; MDA-MB-435 melanoma; SW-620 colon; MCF7 breast; HCT-116 colon; HCC-2998 colon; KM12 colon.
What all share (assay): NCI-60 one-dose screen, 48 h (100 = growth as untreated, 0 = no growth, -100 = all killed)
What all share (conditions): 10 µM unless noted

Compounds without any hit were thinned out: in the full panel of roughly 83,000, 20% have a hit.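 Testing used 96-well plates and a 48-hour single-concentration exposure. Example: -40 means 40% of the starting cells died.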 A number with no mark means an inactive call. Active and inactive are the calls of the source. The calls were made as follows: active = growth percent below 10; inactive = the rest.

For 15 compounds, growth results are on record in PubChem BioAssay (NCI).

For the compound `COc1ccc(-n2nc(C(=O)NCC(=O)O)nc2-c2ccccc2)cc1`, the growth with BT-549 breast was 94.2%; with MDA-MB-435 melanoma, 111%; with SW-620 colon, 112%; with MCF7 breast, 98.2%; in the assay on HCT-116 colon, 101%; in the assay with HCC-2998 colon, 118%. The growth in the assay on KM12 colon is 108%.

Regarding `CCCCn1c(=O)c(/C=C/C(=O)/C=C/c2ccc(O)c(OC)c2)cc2ccc(Cl)cc21`, the growth in the assay with BT-549 breast was 11.4%; in the assay on MDA-MB-435 melanoma it was 2.81% (active); with SW-620 colon, 16.1%; with MCF7 breast, 46.3%; with HCT-116 colon, -55.5% (active); in the assay with HCC-2998 colon, 33.3%. Besides, the growth in the assay with KM12 colon is 6.78% (active).

As to `O=c1c2ccccc2oc2ccc(OCCCCCCN3CCCCCC3)cc12`, the growth with BT-549 breast is 60.5%; in the assay on MDA-MB-435 melanoma, 44.6%; in the assay on SW-620 colon, 23.5%; in the assay with MCF7 breast, 28.9%; with HCT-116 colon, 25.6%; with HCC-2998 colon, 62.9%. In addition, the growth in the assay with KM12 colon was 29%.

Take `O=C(Nc1nc2ccc(C(F)(F)F)cc2s1)c1cc(Cl)ccc1O`: the growth with BT-549 breast is -8.57% (active); with MDA-MB-435 melanoma, 10.2%; in the assay on SW-620 colon, 12.8%; with MCF7 breast, -1.08% (active); with HCT-116 colon it was 4.81% (active); with HCC-2998 colon, 10.9%. Besides, the growth in the assay on KM12 colon was 8.91% (active).

Regarding `COc1cc2c(cc1OC)C(Sc1ccc(Cl)cc1)c1c(nc(N)c(C#N)c1N)O2` (stereo not given), the growth with BT-549 breast was 1.72% (active); in the assay with MDA-MB-435 melanoma, -43.8% (active); with SW-620 colon, -63.1% (active); with MCF7 breast it was -52.2% (active); in the assay on HCT-116 colon, -70.6% (active); in the assay with HCC-2998 colon, -48.1% (active). The growth in the assay on KM12 colon is -27.8% (active).

Consider `CCOC(=O)/C=C1\SC(=Nc2ccc(C#N)cc2)N(CCN2C(=O)/C(=C/C(=O)OCC)SC2=Nc2ccc(C#N)cc2)C1=O`, for which the growth with BT-549 breast is 32.5%; with MDA-MB-435 melanoma, 72.6%; with SW-620 colon it was 9.61% (active); in the assay with MCF7 breast, 24.4%; in the assay with HCT-116 colon, 4.59% (active); in the assay on HCC-2998 colon, 20.6%. The growth in the assay on KM12 colon was 23.2%.

As to `OCCNc1nc(NCCO)nc(Nc2ccc(C3=NN(c4cc(Cl)cc(Cl)c4)C(c4ccccc4)C3)cc2)n1` (stereo not given), the growth with BT-549 breast is 59.4%; in the assay with MDA-MB-435 melanoma, 49.5%; in the assay on SW-620 colon, 60%; in the assay with MCF7 breast it was 16.3%; in the assay on HCT-116 colon, 33.8%; with HCC-2998 colon, 52.8%. Also, the growth in the assay on KM12 colon is 27.9%.

As for `Cc1[nH]c2ncnc(Oc3ccc(NC(=O)Nc4ccc(Cl)c(C(F)(F)F)c4)cc3)c2c1C`, the growth in the assay on BT-549 breast was 79.4%; in the assay with MDA-MB-435 melanoma, 45.4%; with SW-620 colon it was 77.9%; in the assay with MCF7 breast, 31.6%; with HCT-116 colon, 42.4%; in the assay with HCC-2998 colon it was 60.5%. Besides, the growth in the assay on KM12 colon was 27.3%.

Turning to `CCOC(=O)c1cnn(-c2nc(-c3ccc(F)cc3)c(C#N)c(N3CCOCC3)n2)c1N`, the growth in the assay on BT-549 breast is 95.6%; in the assay with MDA-MB-435 melanoma it was 99.1%; with SW-620 colon, 104%; with MCF7 breast it was 89.9%; in the assay with HCT-116 colon, 99.5%; in the assay on HCC-2998 colon it was 111%. Also, the growth with KM12 colon was 105%.

`Cc1cccc(NC(=O)c2sc3nc4c(cc3c2N)CN(Cc2ccccc2)CC4)c1C`: the growth in the assay on BT-549 breast was 54%; in the assay with MDA-MB-435 melanoma, -25.2% (active); with SW-620 colon, 24.3%; in the assay with MCF7 breast, 22.4%; in the assay with HCT-116 colon, 29.2%; in the assay with HCC-2998 colon, 55.8%. Further, the growth with KM12 colon was 25.7%.

On to `COc1ccccc1C(=O)/C=C/c1cc2cccc(OC)c2[nH]c1=O`, for which the growth in the assay on BT-549 breast was -3.55% (active); in the assay on MDA-MB-435 melanoma, 6.42% (active); with SW-620 colon, -6.28% (active); with MCF7 breast it was 13.4%; with HCT-116 colon, -15% (active); in the assay with HCC-2998 colon, -84.7% (active). For the same compound, the growth in the assay with KM12 colon is -49.1% (active).

As for `Cc1nc2sc(C(=O)Nc3cccc(Cl)c3C)c(N)c2cc1C(C)O` (stereo not given), the growth in the assay with BT-549 breast is 51.3%; with MDA-MB-435 melanoma, 1.51% (active); with SW-620 colon it was 38.5%; in the assay on MCF7 breast it was 16.6%; in the assay with HCT-116 colon it was 13.9%; in the assay with HCC-2998 colon, 30.4%. For the same compound, the growth in the assay with KM12 colon is 19.1%.

For `CCCCn1c2cc(OCc3cn(-c4ccc(Cl)cc4)nn3)ccc2c2ccnc(C)c21`, the growth was 61.7% in the assay on BT-549 breast; 60.2% in the assay on MDA-MB-435 melanoma; 34.2% with SW-620 colon; 25.8% in the assay with MCF7 breast; 8.91% (active) with HCT-116 colon; 43.8% in the assay with HCC-2998 colon. Moreover, the growth with KM12 colon is 41.9%.

Consider `c1cc(CNC23CC4CC(CC(C4)C2)C3)cc(C[N+](Cc2cccc(CNC34CC5CC(CC(C5)C3)C4)c2)(Cc2cccc(CNC34CC5CC(CC(C5)C3)C4)c2)Cc2cccc(CNC34CC5CC(CC(C5)C3)C4)c2)c1` (stereo not given), for which the growth with BT-549 breast was 24.5% [42 µM]; with MDA-MB-435 melanoma it was 11.3% [42 µM]; with SW-620 colon it was 20.6% [42 µM]; in the assay on MCF7 breast, 2.14% [42 µM] (active); with HCT-116 colon, -3.55% [42 µM] (active); in the assay with HCC-2998 colon, 34.3% [42 µM]. Further, the growth in the assay on KM12 colon was 25.8% [42 µM].

As to `CCCCn1c(=O)c(/C=C/C(=O)/C=C/c2cc3ccccc3n(CCCC)c2=O)cc2ccccc21`, the growth with BT-549 breast is -54.5% (active); in the assay on MDA-MB-435 melanoma, -65.2% (active); in the assay with SW-620 colon it was -2.85% (active); with MCF7 breast, -0.486% (active); with HCT-116 colon, -90.3% (active); in the assay on HCC-2998 colon, -92.6% (active). The growth with KM12 colon is -75.8% (active).
